In all, about 290,000 compounds went through this assay and about 150 (0.052%) were called active. This excerpt belongs to a sample that is enriched for actives. Results with a measured potency or affinity are listed apart. Unmarked numbers belong to inactive results.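 The calls were made as follows: active = inhibition of at least 50% with at least 30 cells and total cytoplasm GFP at most 10,000,000; inconclusive = under 30 cells or total GFP of 10,000,000 plus; inactive = the rest.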
Target: G-protein coupled receptor 35 (Homo sapiens) (UniProt Q9HC97)
Sequence (Q9HC97 whole entry, looked up): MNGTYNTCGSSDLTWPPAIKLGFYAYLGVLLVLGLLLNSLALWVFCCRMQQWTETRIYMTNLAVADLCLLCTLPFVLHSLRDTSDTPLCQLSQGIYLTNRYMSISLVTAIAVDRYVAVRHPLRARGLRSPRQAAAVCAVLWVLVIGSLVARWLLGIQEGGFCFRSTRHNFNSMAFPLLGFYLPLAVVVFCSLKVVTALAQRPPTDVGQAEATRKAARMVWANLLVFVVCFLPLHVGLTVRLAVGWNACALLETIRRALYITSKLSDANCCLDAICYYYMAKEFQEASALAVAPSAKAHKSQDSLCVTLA
Test: GPR35 antagonists blocking zaprinast-driven arrestin recruitment, primary screen, imaging, U2OS, beta-arrestin-GFP, zaprinast agonist (AID 2058)
Settings: U2OS GPR35 beta-arrestin-GFP translocation imaging, zaprinast antagonism; at 10 µM; active compounds read high

For `CN1/C(=C\C=C\C2=[N+](C)c3ccc4ccccc4c3C2(C)C)C(C)(C)c2ccccc21`, the inhibition was 111% (active).
In the case of `COc1cccc(C2CC3C(=O)C=CC2N3Cc2ccccc2)c1` (stereo not given), the inhibition is reported as 58.2% (active).
For `Cc1c2ccncc2c(C)c2c1[nH]c1ccccc12`, the inhibition was 57.9% (active).

First: CN1/C(=C\C=C2C(=O)NC(=O)NC2=O)C(C)(C)c2ccccc21
Second: CN1/C(=C\C=Nc2ccccc2)C(C)(C)c2ccccc21
The inhibition of the first is higher: 1.5% for the first, -7.9% for the second.

Going from `COc1ccc(NC(=O)c2cn(CCC#N)nc2-c2cccc(Br)c2)cc1` to `COc1cccc(-c2nn(Cc3ccccc3)cc2C(=O)O)c1`, the inhibition rises from -0.5% to 21.1%.

First: CCCNS(=O)(=O)c1ccc(OCC(=O)N2CCN(C)CC2)cc1
Second: CCOc1ccc(Cl)cc1CNCCc1ccc(F)cc1
The inhibition of the first is higher: 3.2% for the first, -1.9% for the second.

Compared with `CCCCNC(=O)NC(C(N)=O)P(=O)(OCC)OCC` (stereo not given), `Cc1ccc(C(=O)Nc2ccc(-n3ccnc3P(=O)(O)c3ccccc3)cc2)cc1` is higher in inhibition: -6.8% for the first, -2.7% for the second.

First: COc1cccc(CN2CCCCC2c2cccnc2)c1 (stereo not given)
Second: c1ccc2c(c1)[nH]c1cnccc12
The inhibition of the first is higher: 11.2% for the first, -1.7% for the second.

Going from `Clc1ccc(NC2=NCCCS2)cc1Cl` to `Cc1nccc2c1[nH]c1ccccc12`, the inhibition rises from -7.1% to 2.3%.

From PubChem BioAssay AID2058 (Sanford-Burnham Center for Chemical Genomics, 2009)
